This passage reports growth results from PubChem BioAssay (NCI).

Each structure is given as a SMILES string. Compounds without any hit were thinned out: in the full panel of roughly 83,000, 20% have a hit.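 Values shown are percent growth following 48 h exposure of cells in 96-well plates to a single concentration of compound; below 10 was considered active.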 Activity calls are given as the source filed them.

This assay concerns MDA-MB-468 breast. In words: NCI-60 one-dose screen, 48 h (100 = growth as untreated, 0 = no growth, -100 = all killed). As to conditions: 10 µM unless noted.
Turning to `Cc1ccc(NCCN(C)C)c2c(=O)c3ccccc3sc12`, the growth was 26% (inactive).

For `COC(=O)c1ccc([N+](=O)[O-])c(C)c1`, the growth was 102% (inactive).

Regarding `Cc1ccc(-n2nc3c(c(C#N)c2=O)CC(c2ccccc2Cl)C([N+](=O)[O-])=C3O)cc1` (stereo not given), the growth was 114% (inactive).

As to `N#CC(C#N)N=Nc1ccc(Br)cc1`, the growth is 0.0168% (active).

Turning to `Clc1cc(Cl)c2nc(-c3ccc(-c4ccc(/C=N/NC5=NCCN5)cc4)s3)cn2c1`, the growth was 103% (inactive).

Take `COc1ccc(C(=O)c2nc3ccccc3n2CC(=O)c2ccc(F)cc2)cc1`: the growth was 55% (inactive).

Turning to `CCOC(=O)C1=C(C)NC(=S)NC1c1ccccc1` (stereo not given), the growth was 98.3% (inactive).

On to `O=C(CCl)N1c2ccccc2Sc2ccc3ccccc3c21`, for which the growth was -76.1% (active).

For `CCOC(=O)CNC(=O)C1(NC(=O)CNC(=O)OCc2ccccc2)CCCC1`, the growth is 131% (inactive).

With `COc1ccc2c(=O)c(OC)c(-c3cc(OC)c(OC)c(OC)c3)oc2c1`, the growth is 86.5% (inactive).

In the case of `CC(=O)NC(C)(C)C(=O)N[C@@H](C)C(=O)NC(C)(C)C(=O)N[C@@H](C)C(=O)NC(C)(C)C(=O)N[C@@H](C)C(=O)N[C@@H](CCC(N)=O)C(=O)NC(C)(C)C(=O)N[C@H](C(=O)NC(C)(C)C(=O)NCC(=O)N[C@@H](CC(C)C)C(=O)NC(C)(C)C(=O)N1CCC[C@H]1C(=O)N[C@H](C(=O)NC(C)(C)C(=O)NC(C)(C)C(=O)N[C@@H](CCC(N)=O)C(=O)N[C@@H](CCC(N)=O)C(=O)N[C@H](CO)CC1CCCCC1)C(C)C)C(C)C`, the growth was 3.04% [5 µM] (active).

With `Cn1c(O)c(N=NC(=O)c2cc(-c3ccccc3)on2)c2ccccc21`, the growth is 107% (inactive).

Turning to `N#Cc1cnn(-c2nc3c(Cl)cccc3s2)c1N`, the growth is 85.3% (inactive).

With `CCCCCCN1CSC(=S)N(CCCCCC)C1`, the growth was 89% (inactive).

Consider `COc1ccc(Cn2cc3c(c2-c2ccc(O)cc2)CCc2cnoc2-3)cc1`, for which the growth is -3.26% (active).

Consider `Cc1nn(C)c2ncnc(N/N=C/c3cccc(O)c3O)c12`, for which the growth is -11% (active).

On to `C=C1C(=O)O[C@H]2[C@H]1CC/C(COC(=O)NCCc1c[nH]c3ccccc13)=C\CC[C@@]1(C)O[C@@H]21`, for which the growth was -6.71% (active).

Regarding `CCOC(=O)C1C(=O)C=C(c2ccc(OC)cc2)CC1c1sc(N(C)Cc2ccccc2)nc1Cl` (stereo not given), the growth is 58.3% (inactive).

As for `NC(=O)CCC(C(=O)O)N1C(=O)c2ccc(O)cc2C1=O` (stereo not given), the growth was 109% (inactive).

For `COc1ccc(/C=C(/C#N)n2nnc3cccc(F)c32)cc1`, the growth was -5.27% (active).

For `NC(=NCCCOc1ccc(F)cc1)Nc1ccc(I)cc1`, the growth is 27.8% (inactive).

As for `CCOC(=O)c1c(NC(=O)c2cccc(C(F)(F)F)c2)sc2c3c(ccc12)OCN(C)C3`, the growth is -67.2% (active).

For `CCN(CC)c1ccc(/C=N/NC(=O)c2ccc(S(N)(=O)=O)cc2)cc1`, the growth is 1.85% (active).

As for `O=S(=O)(Nc1ccc(Br)c(Cl)c1)c1ccc(-c2cnc(C3CC3)o2)cc1`, the growth is -23.9% (active).

On to `Cc1ccc(CNc2ccc3nc(CCC(C)C)[nH]c3c2)cc1`, for which the growth is 78.3% (inactive).

With `Nc1c(C(=O)Nc2cccc(F)c2)sc2nc3c(cc12)C(=O)CCC3`, the growth is 33.2% (inactive).

Regarding `CCN(CC)CCNC(Cc1ccccc1)c1ccc(OCc2ccccc2)cc1` (stereo not given), the growth was 66.4% (inactive).

For the molecule `COc1ccc2c(c1)c(-c1nn3c(=O)cc(-c4ccccc4)nc3s1)cn2C`, the growth was 20.1% (inactive).

Regarding `CC(=O)OCC1SC(OC(C)=O)C(NC(=O)/C=C/CCl)C(OC(C)=O)C1OC(C)=O` (stereo not given), the growth was 98.5% (inactive).

As to `CC(C)C[C@@H](C(=O)N[C@H](C(=O)OC1CCCC1)c1ccccc1)[C@H](O)C(=O)NO`, the growth is 16.9% (inactive).

With `O/N=C1\c2ccccc2-c2ccc(Br)cc21`, the growth was 108% (inactive).

As for `O=C(NNc1nc2cc(F)ccc2n2cncc12)c1cnccn1`, the growth was 31.7% (inactive).

`COc1ccc(CCN=Cc2ccc(Cl)cc2)cc1OC`: the growth was 117% (inactive).

Take `COc1cccc(/C=C2/C(=O)N(Cc3ccco3)SC2=S)c1OC`: the growth is 76% (inactive).

Turning to `CC[C@H]1CN2CCc3cc(OC)c(OC)cc3C2C[C@@H]1CC1NCCc2cc(OC)c(OC)cc21` (stereo not given in full), the growth was -59.5% (active).

On to `CCC(CCNc1cc(OC)cc2cccnc12)CN1C(=O)c2ccccc2C1=O` (stereo not given), for which the growth is 7.31% (active).

As for `C#CCOc1ccc(C2=NN(CC3CC3)C3N=C(Cl)c4ncn(CC5CC5)c4N23)cc1OCC#C` (stereo not given), the growth is 66.2% (inactive).

Regarding `COc1cccc(NC(=O)c2sc3nc(C)c(C(C)=O)cc3c2N)c1`, the growth is -14.8% (active).

As for `Cc1cccc(NC(=O)[C@@H]2c3ccccc3C(=O)N(c3ccc(Cl)cc3)[C@H]2c2ccc(Cl)cc2)n1`, the growth is 17.7% (inactive).

With `COc1cc(-c2ccc(-[n+]3nc(-c4ccc([N+](=O)[O-])cc4)nn3-c3ccc([N+](=O)[O-])cc3)c(OC)c2)ccc1-[n+]1nc(-c2ccc([N+](=O)[O-])cc2)nn1-c1ccc([N+](=O)[O-])cc1`, the growth is -62.2% (active).
